Compounds without any hit were thinned out: in the full panel of roughly 83,000, 20% have a hit.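 Plates (96-well) were seeded with cells, treated with compound at one concentration, and incubated for 48 hours before percent growth was determined.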 A number with no mark means an inactive call. Activity calls are given as the source filed them. Rule for the calls: active = growth percent below 10; inactive = the rest.
What follows are molecules tested on SF-268 CNS (assay: NCI-60 one-dose screen, 48 h (100 = growth as untreated, 0 = no growth, -100 = all killed)). Settings: 10 µM unless noted.
`Cc1nn(-c2ccccc2)c(Oc2ccc(Cl)cc2)c1/C=N\N=c1/sc2ccccc2n1C` showed a growth of 79.6%. For `CC(C)Sc1nc(NNC(N)=S)c(C#N)c(-c2ccc(F)cc2)n1`, the growth was 101%. In the case of `NC(=O)c1ccc[n+](Cc2ccc(Cl)cc2Cl)c1`, the growth is reported as 103%. For `CCCCCCCC/C=C\CCCCCCCCOc1ccccc1CC(=O)NCC[N+](C)(C)C`, the growth was 65.9%. `O=C1Nc2ccccc2/C1=C/c1cn(C(=O)c2ccc(Cl)cc2)c2ccccc12` gave a growth of 99.9%. `O=C1/C(=C\c2cccnc2)SC(=S)N1CCc1ccc(O)cc1` gave a growth of 68.5%. `COc1ccc(C2C(c3nn[nH]n3)=C(N)Oc3c2ccc2ccccc32)cc1` (stereo unspecified) showed a growth of 72.1%. `COc1ccc(NC(=O)CSc2nnc(-c3cc(-c4ccc(S(N)(=O)=O)cc4)nc4ccccc34)n2-c2ccccc2)cc1` was tested, and the growth was 68.6%. Molecule `COc1ccc(-c2csc(C3=C(O)CN(C(C)C)C3=N)n2)cc1OC` has a growth of 117%. With `Cn1cc(-c2csc(-c3ccccc3)n2)c2cccnc21` the growth was -18.3% [100 µM] (active). `CCN1CCN(c2cc(C)nc(NCc3cc(Nc4ccnc5cc(Cl)ccc45)ccc3F)n2)CC1` showed a growth of 58%. Work on `C#CCOc1nc(C)cc(C)c1C#N` yielded a growth of 99.6%. `Cc1cc(O)c(C2=NN(c3ccc(S(N)(=O)=O)cc3)C(c3ccccc3Cl)C2)cc1Cl` (stereo unspecified) was tested, and the growth was 11.6%. `N#Cc1c(-c2cccc(Cl)c2)cc(-c2cccc(Cl)c2)[nH]c1=O` showed a growth of 83.4%. With `N=c1sc(Cc2ccc(Cl)cc2)cn1CC(=O)c1ccc(F)cc1` the growth was 81.8%. For `COc1cc(CCC[P+](c2ccccc2)(c2ccccc2)c2ccccc2)cc2c1OCO2`, the growth was 26.1%. For `CCCCc1ccc(Nc2ccc(Nc3ccc(CCCC)cc3S(=O)(=O)O)c3c2C(=O)c2ccccc2C3=O)c(S(=O)(=O)O)c1`, the growth was 99.7%. `COc1ccc2occ(C3=C(c4c[nH]c5ccccc45)C(=O)N(O)C3=O)c2c1` showed a growth of 91.8%. `CC1(C)OC2C(CO[Si](C)(C)C(C)(C)C)OC(n3c(I)c(C#C[Si](C)(C)C)c(=O)[nH]c3=O)C2O1` (stereo unspecified) gave a growth of 108%. In the case of `Cc1ccc(S(=O)(=O)NCC[C@@H]2C[C@H]2c2cc3ccccc3s2)cc1`, the growth is reported as 93.3%. In the case of `NC[C@H](O)c1ccc(O)c(O)c1`, the growth is reported as 112%. `C=C(C)[C@@H]1CC[C@]2(C(=O)NC3CCCCC3)CC[C@]3(C)[C@H](CC[C@@H]4[C@@]5(C)CCC(=O)C(C)(C)[C@@H]5CC[C@]43C)[C@@H]12` was tested, and the growth was 94.3%. `N=C1CCC(=N)c2c1c(O)c1ccccc1c2O` showed a growth of 85.4%. `COC(=O)[C@]12CC[C@@H](C)[C@H](C)[C@@H]1C1=CC[C@@H]3[C@@]4(C)C(C=O)=C[C@@](C)(COC(C)=O)[C@@H]4C(=O)C[C@@]3(C)[C@]1(C)CC2` was tested, and the growth was 42.2%. In the case of `COc1cc(/C=N/Nc2ncc(-c3cc4cc5c(cc4o3)OCO5)s2)cc(OC)c1OC`, the growth is reported as 74.9%. With `OC(c1cccc(-n2ccc(C(F)(F)F)n2)c1)c1cnccc1NC1CCCCCC1` (stereo unspecified) the growth was 64.4%. Molecule `COc1ccc(-c2[nH]c(=S)n(C(CC3(C)NCC(=O)N3n3c(-c4ccccc4)cc(C)nc3=S)c3ccc(OC)cc3)c(=O)c2Br)cc1` (stereo unspecified) has a growth of 75.6%. `Cc1ccc(Cl)c(NS(=O)(=O)c2ccc(-c3cnc(C4CC4)o3)cc2)c1` gave a growth of 56.2%. Work on `O=C(NC(Cc1nnc2n(Cc3ccccc3)c(=O)c3c4c(sc3n12)CCCC4)c1ccc(Cl)cc1)c1ccccc1` (stereo unspecified) yielded a growth of 102%. `Cc1c(O)cc(-c2cnc(N/N=C\c3ccc(Cl)cc3)s2)c(O)c1C` was tested, and the growth was 92.4%. With `CCN(CC)CCn1nc2c3c(cccc3c1=O)-c1ccccc1-2` the growth was 45.9%. `Fc1c[c-]c(-c2ccccn2)c(F)c1.[CH3-].[Pt+2].c1ccc(P(C[PH+](c2ccccc2)c2ccccc2)c2ccccc2)cc1` gave a growth of 16.9%. With `CCN1C(=O)N(CC)C2Nn3c(s/c(=C\c4cccc([N+](=O)[O-])c4)c3=O)=NC21` (stereo unspecified) the growth was 63.9%. `N#C/C(=C/C=C/c1cccc(Cl)c1)S(=O)c1ccccc1` (stereo unspecified) was tested, and the growth was -59.2% (active). In the case of `Oc1c(CN2CCCC2)cc(COCc2ccc(Br)cc2)c2cccnc12`, the growth is reported as 10.8%. Molecule `O=C(CCCCCCN1CC(=O)N2[C@@H](c3ccccc3Cl)c3[nH]c4ccccc4c3C[C@H]2C1=O)NO` has a growth of 89.9%. `COc1ccc(C2CC(c3cccc(OC)c3)=NN2C(=O)c2cc(OC)c(OC)c(OC)c2)cc1` (stereo unspecified) was tested, and the growth was 41.4%. `CCc1c2c(nc3ccc(OC(=O)OCc4ccc(B5OC(C)(C)C(C)(C)O5)cc4)cc13)-c1cc3c(c(=O)n1C2)COC(=O)[C@]3(O)CC` was tested, and the growth was -7.41% (active).

These molecules were tested on SF-295 CNS in the same assay as above. Settings: 10 µM unless noted.
Work on `Cc1nn(-c2ccccc2)c(Oc2ccc(Cl)cc2)c1/C=N\N=c1/sc2ccccc2n1C` yielded a growth of 101%. `CC(C)Sc1nc(NNC(N)=S)c(C#N)c(-c2ccc(F)cc2)n1` was tested, and the growth was 93.7%. For `NC(=O)c1ccc[n+](Cc2ccc(Cl)cc2Cl)c1`, the growth was 111%. With `CCCCCCCC/C=C\CCCCCCCCOc1ccccc1CC(=O)NCC[N+](C)(C)C` the growth was 63.8%. Work on `O=C1Nc2ccccc2/C1=C/c1cn(C(=O)c2ccc(Cl)cc2)c2ccccc12` yielded a growth of 114%. `O=C1/C(=C\c2cccnc2)SC(=S)N1CCc1ccc(O)cc1` showed a growth of 94%. With `COc1ccc(C2C(c3nn[nH]n3)=C(N)Oc3c2ccc2ccccc32)cc1` (stereo unspecified) the growth was 77.8%. In the case of `COc1ccc(NC(=O)CSc2nnc(-c3cc(-c4ccc(S(N)(=O)=O)cc4)nc4ccccc34)n2-c2ccccc2)cc1`, the growth is reported as 94.5%. Molecule `COc1ccc(-c2csc(C3=C(O)CN(C(C)C)C3=N)n2)cc1OC` has a growth of 113%. `Cn1cc(-c2csc(-c3ccccc3)n2)c2cccnc21` was tested, and the growth was -47.2% [100 µM] (active). With `CCN1CCN(c2cc(C)nc(NCc3cc(Nc4ccnc5cc(Cl)ccc45)ccc3F)n2)CC1` the growth was 31%. Work on `C#CCOc1nc(C)cc(C)c1C#N` yielded a growth of 104%. Work on `Cc1cc(O)c(C2=NN(c3ccc(S(N)(=O)=O)cc3)C(c3ccccc3Cl)C2)cc1Cl` (stereo unspecified) yielded a growth of 63%. `N#Cc1c(-c2cccc(Cl)c2)cc(-c2cccc(Cl)c2)[nH]c1=O` showed a growth of 83.7%. `N=c1sc(Cc2ccc(Cl)cc2)cn1CC(=O)c1ccc(F)cc1` was tested, and the growth was 64.7%. `COc1cc(CCC[P+](c2ccccc2)(c2ccccc2)c2ccccc2)cc2c1OCO2` showed a growth of 68.6%. `CCCCc1ccc(Nc2ccc(Nc3ccc(CCCC)cc3S(=O)(=O)O)c3c2C(=O)c2ccccc2C3=O)c(S(=O)(=O)O)c1` showed a growth of 101%. `COc1ccc2occ(C3=C(c4c[nH]c5ccccc45)C(=O)N(O)C3=O)c2c1` was tested, and the growth was 105%. `CC1(C)OC2C(CO[Si](C)(C)C(C)(C)C)OC(n3c(I)c(C#C[Si](C)(C)C)c(=O)[nH]c3=O)C2O1` (stereo unspecified) showed a growth of 140%. `Cc1ccc(S(=O)(=O)NCC[C@@H]2C[C@H]2c2cc3ccccc3s2)cc1` gave a growth of 103%. In the case of `NC[C@H](O)c1ccc(O)c(O)c1`, the growth is reported as 123%. Work on `C=C(C)[C@@H]1CC[C@]2(C(=O)NC3CCCCC3)CC[C@]3(C)[C@H](CC[C@@H]4[C@@]5(C)CCC(=O)C(C)(C)[C@@H]5CC[C@]43C)[C@@H]12` yielded a growth of 97.8%. For `N=C1CCC(=N)c2c1c(O)c1ccccc1c2O`, the growth was 102%. `COC(=O)[C@]12CC[C@@H](C)[C@H](C)[C@@H]1C1=CC[C@@H]3[C@@]4(C)C(C=O)=C[C@@](C)(COC(C)=O)[C@@H]4C(=O)C[C@@]3(C)[C@]1(C)CC2` was tested, and the growth was 32.1%. In the case of `COc1cc(/C=N/Nc2ncc(-c3cc4cc5c(cc4o3)OCO5)s2)cc(OC)c1OC`, the growth is reported as 67.1%. In the case of `OC(c1cccc(-n2ccc(C(F)(F)F)n2)c1)c1cnccc1NC1CCCCCC1` (stereo unspecified), the growth is reported as 81.3%. Molecule `COc1ccc(-c2[nH]c(=S)n(C(CC3(C)NCC(=O)N3n3c(-c4ccccc4)cc(C)nc3=S)c3ccc(OC)cc3)c(=O)c2Br)cc1` (stereo unspecified) has a growth of 61.9%. `Cc1ccc(Cl)c(NS(=O)(=O)c2ccc(-c3cnc(C4CC4)o3)cc2)c1` gave a growth of 16.1%. `O=C(NC(Cc1nnc2n(Cc3ccccc3)c(=O)c3c4c(sc3n12)CCCC4)c1ccc(Cl)cc1)c1ccccc1` (stereo unspecified) gave a growth of 71.7%. With `Cc1c(O)cc(-c2cnc(N/N=C\c3ccc(Cl)cc3)s2)c(O)c1C` the growth was 99.9%. In the case of `CCN(CC)CCn1nc2c3c(cccc3c1=O)-c1ccccc1-2`, the growth is reported as 7.02% (active). In the case of `Fc1c[c-]c(-c2ccccn2)c(F)c1.[CH3-].[Pt+2].c1ccc(P(C[PH+](c2ccccc2)c2ccccc2)c2ccccc2)cc1`, the growth is reported as 6.1% (active). In the case of `CCN1C(=O)N(CC)C2Nn3c(s/c(=C\c4cccc([N+](=O)[O-])c4)c3=O)=NC21` (stereo unspecified), the growth is reported as 31%. For `N#C/C(=C/C=C/c1cccc(Cl)c1)S(=O)c1ccccc1` (stereo unspecified), the growth was -28.9% (active). Work on `Oc1c(CN2CCCC2)cc(COCc2ccc(Br)cc2)c2cccnc12` yielded a growth of 13%. Molecule `O=C(CCCCCCN1CC(=O)N2[C@@H](c3ccccc3Cl)c3[nH]c4ccccc4c3C[C@H]2C1=O)NO` has a growth of 80.3%. For `COc1ccc(C2CC(c3cccc(OC)c3)=NN2C(=O)c2cc(OC)c(OC)c(OC)c2)cc1` (stereo unspecified), the growth was 7.64% (active). With `CCc1c2c(nc3ccc(OC(=O)OCc4ccc(B5OC(C)(C)C(C)(C)O5)cc4)cc13)-c1cc3c(c(=O)n1C2)COC(=O)[C@]3(O)CC` the growth was 0.0181% (active).

— PubChem BioAssay (NCI)
